Screening data (PubChem BioAssay)
HP1b chromo inh = blocks HP1-beta chromodomain binding to methylated histone tails; AlphaScreen HP1-beta / biotin-H3K9me3 peptide binding; Potency, µM (titrated, usually from 114 µM), most hits filed as inhibitors; 390,000 tested, 0.56% active; AID 540317; note: nearly all actives have a fitted effect of over 70% in size
Target sequence (P83916 whole entry, looked up): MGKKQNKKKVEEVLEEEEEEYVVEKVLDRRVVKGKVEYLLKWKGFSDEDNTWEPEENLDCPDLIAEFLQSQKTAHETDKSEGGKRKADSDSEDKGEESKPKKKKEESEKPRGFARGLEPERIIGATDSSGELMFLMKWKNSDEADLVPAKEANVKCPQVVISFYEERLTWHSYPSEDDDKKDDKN
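HP1-beta protein (50 nM final) preincubated 30 min at room temperature with biotinylated H3(1-18)K9me3 peptide (50 nM) in PBS pH 7.4, 0.01% Tween-20, then compound added for 30 min. AlphaScreen streptavidin donor/nickel chelate acceptor beads (10 ug/mL final), 30 min dark, luminescence read.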
G9a inh-1 = inhibitors of human histone lysine methyltransferase G9a | G9a H3K9 monomethylation, AlphaScreen, 2 h | Potency, µM (doses to about 102 µM), hits mostly inhibitors | 350,000 tested, 8.8% active | AID 504332; note: nearly all actives have a fitted effect of over 75% in size
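Enzyme 20 nM + cpd, 15 min RT; add b-H3K9 pep 500 nM / SAM 20 uM; 2 h RT; anti-H3K9me1 Ab 0.5 ug/mL + SA donor / anti-rabbit acceptor beads 20 ug/mL each, 10 min; AlphaScreen read.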
PLK1 PBD block = PLK1 (human) polo-box domain binding inhibition. P53350. Plk1 PBD binding of FITC phosphopeptide, fluorescence polarization. Potency, µM, usual class: inhibitors. 360,000 tested, 2.8% active; note: series mostly up to about 57 µM; nearly all actives have a fitted effect of over 65% in size
Target sequence (P53350 whole entry, looked up, the tested form may be a part): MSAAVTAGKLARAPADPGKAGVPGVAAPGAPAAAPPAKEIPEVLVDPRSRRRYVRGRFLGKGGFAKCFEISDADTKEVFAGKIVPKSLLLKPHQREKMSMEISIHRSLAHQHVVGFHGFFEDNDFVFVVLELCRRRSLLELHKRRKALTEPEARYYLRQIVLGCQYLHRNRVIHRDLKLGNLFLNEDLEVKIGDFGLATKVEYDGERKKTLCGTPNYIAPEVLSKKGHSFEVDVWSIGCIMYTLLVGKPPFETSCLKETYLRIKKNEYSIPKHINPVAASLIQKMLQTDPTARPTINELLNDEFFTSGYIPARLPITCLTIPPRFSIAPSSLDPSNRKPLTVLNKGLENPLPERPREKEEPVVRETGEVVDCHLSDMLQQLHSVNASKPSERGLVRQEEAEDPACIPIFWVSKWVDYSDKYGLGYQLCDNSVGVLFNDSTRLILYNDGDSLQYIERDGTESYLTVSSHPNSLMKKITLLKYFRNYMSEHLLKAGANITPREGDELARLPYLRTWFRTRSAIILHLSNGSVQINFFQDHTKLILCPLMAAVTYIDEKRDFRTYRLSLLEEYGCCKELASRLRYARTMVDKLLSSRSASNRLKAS
BAZ2B block = blocks human BAZ2B. AlphaScreen BAZ2B-H3K14Ac peptide displacement. Potency, µM (highest dose often 114 µM), actives largely listed as inhibitors. 360,000 tested, 4.4% active. AID 504333; note: nearly all actives have a fitted effect of over 60% in size
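Complex of BAZ2B and biotin-H3K14Ac (50 nM apiece) forms over 30 min at RT, then faces library compounds up to 110 uM for another 30 min; AlphaScreen beads added, 20 min dark incubation, luminescence read.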
Sfp inh = inhibitors of Bacillus subtilis Sfp phosphopantetheinyl transferase; 310,000 tested, 3.5% active; Biochemical Sfp PPTase activity, qHTS; Q9F4F7; Potency, µM, actives largely listed as inhibitors; AID 1490;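 note: the enzyme is Sfp with the accession as filed and its product quenches rhodamine fluorescence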
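Compounds were incubated with enzyme (final 15 nM) for 15 min at room temperature before substrate addition started the reaction. Fluorescence at 525 nm excitation, 598 nm emission was recorded immediately and after 30 minutes.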
JMJD2A Tudor = blocks the human JMJD2A Tudor domain. O75164. Potency, µM (series often up to 114 µM), most hits filed as inhibitors. 390,000 tested, 4.4% active. AID 504339. AlphaScreen JMJD2A-Tudor / H3K4me3 peptide binding; note: nearly all actives have a fitted effect of over 50% in size
Sfp PPTase conf = Sfp phosphopantetheinyl transferase inhibition, confirmation; AID 2701; shares compounds with Sfp inh; Potency, µM (series often up to 114 µM), hits mostly inhibitors; Sfp PPTase enzymatic assay, qHTS titration; 380 tested, 79% active
Sfp gel assay = Inhibits Bacillus subtilis Sfp phosphopantetheinyl transferase. shares compounds with Sfp inh. purified Sfp, gel-based phosphopantetheinylation read-out. Potency, µM, actives largely listed as inhibitors. 210 tested, 20% active;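 active = potency below 100 µM; inconclusive = dose-dependent response but potency above 100 µM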;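 note: potency is an IC50 for inhibitors of Sfp transfer activity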
JMJD2E inh-1 = blocks human JMJD2E demethylase activity; shares compounds with BAZ2B block; JMJD2E demethylase, FDH-coupled NADH fluorescence; Potency, µM (top dose mostly 57 µM), hits mostly inhibitors; 130 tested, 89% active
ME-1 growth = reduces ME-1 leukemia cell proliferation; Potency, µM (titrated, usually from 56.1 µM), most hits filed as inhibitors; 140 tested, 20% active; shares compounds with BAZ2B block; ME-1 cell proliferation, ATP luminescence, 48 h
JMJD2E inh-2 = JMJD2E (human) demethylase inhibition, confirmation; shares compounds with JMJD2A Tudor; Recombinant JMJD2E, FDH-coupled NADH fluorescence (FDH is formaldehyde dehydrogenase); Potency, µM (titrated, usually from 56.8 µM), hits mostly inhibitors; 140 tested, 93% active; AID 2677
FDH inh = FDH (Pseudomonas putida) inhibition counter-screen. Potency, µM (top dose mostly 56.7 µM), usual class: inhibitors. 140 tested, 10% active. FDH enzyme assay, NADH fluorescence kinetic. shares compounds with JMJD2A Tudor. AID 2680
G9a inh-2 = inhibits human G9a histone lysine methyltransferase, hit confirmation; shares compounds with JMJD2A Tudor; G9a H3K9 monomethylation, AlphaScreen, 2 h; Potency, µM, hits mostly inhibitors; 370 tested, 89% active; note: nearly all actives have a fitted effect of over 65% in size
TbPYK inh = Trypanosoma brucei pyruvate kinase inhibition, cherry-pick confirmation. shares compounds with PLK1 PBD block. recombinant TbPYK, Kinase-Glo ATP luminescence. Potency, µM (titrated, usually from 76.9 µM), usual class: inhibitors. 890 tested, 67% active. AID 720569; note: nearly all actives have a fitted effect of over 70% in size
TbPYK ADP-Glo = orthogonal confirmation of Trypanosoma brucei pyruvate kinase inhibitors; 890 tested, 62% active; AID 720584; recombinant TbPYK, ADP-Glo luminescence, 60 min; shares compounds with PLK1 PBD block; Potency, µM (titrated, usually from 76.9 µM), most hits filed as inhibitors; note: nearly all actives have a fitted effect of over 75% in size
Of the large screens only hits and unclear results are named; the others gave an inactive call (follow-up assays come after a bar, where shown); ! = repeats disagree. Sampled rows, rich in hits. Any-hit rate of the full collection: about 12%. Unless noted, calls come from the whole dose curve; as a rule, active = well fitted curve in the direction sought with a large enough effect; inconclusive = small, poorly fitted or top-dose-only effect, or another doubt; inactive = no such curve, though single readings can be large; an effect the other way counts as inactive or inconclusive.

CCOC(=O)C1=CC(=C2C(=O)N(CC)C(=S)N(CC)C2=O)c2ccccc2O1	HP1b chromo inh inconclusive, G9a inh-1 25.1µM, PLK1 PBD block inconclusive, BAZ2B block inconclusive, Sfp inh 50.1µM | Sfp PPTase conf 59.1µM | Sfp gel assay inactive
CCn1c(=O)oc2cc(NC(=O)CCl)ccc21	G9a inh-1 inconclusive
Cc1ccc(-c2nn(Cc3ccccc3)cc2C=O)cc1	none
Cn1sc(Cl)cc1=O	none (no result: HP1b chromo inh, PLK1 PBD block, BAZ2B block, JMJD2A Tudor)
O=c1ccc2[nH]cc(C3=CCNCC3)c2[nH]1	none (no result: HP1b chromo inh, G9a inh-1, PLK1 PBD block, BAZ2B block, JMJD2A Tudor)
CC(C)Nc1ccc(Nc2ccccc2)cc1	HP1b chromo inh 44.7µM, G9a inh-1 1.58µM, PLK1 PBD block inconclusive, BAZ2B block 28.2µM, Sfp inh 8.91µM, JMJD2A Tudor 50.1µM | Sfp PPTase conf 10.5µM | Sfp gel assay inconclusive | TbPYK inh 5.01µM | TbPYK ADP-Glo 15.8µM
c1csc(C2(N3CCCCC3)CCCCC2)c1	none (no result: HP1b chromo inh, PLK1 PBD block, BAZ2B block, JMJD2A Tudor)
O=C(O)CCn1cc(C=C2C(=O)NC(=O)NC2=O)c(-c2ccc(Br)cc2)n1	G9a inh-1 10µM, PLK1 PBD block 2.7µM, Sfp inh inconclusive | TbPYK inh 14µM | TbPYK ADP-Glo 28µM
Cc1cccc(N2CCc3c2nc2ccccc2c3N)c1	HP1b chromo inh inconclusive, G9a inh-1 inconclusive, BAZ2B block inconclusive, Sfp inh 28.2µM, JMJD2A Tudor 3.16µM! | Sfp PPTase conf 26.4µM | Sfp gel assay inactive
NCCNCCNCCNCCN	none (no result: HP1b chromo inh, PLK1 PBD block, BAZ2B block, JMJD2A Tudor)
O=C1C2CC=CCC2C(=O)N1SC(Cl)(Cl)Cl (configuration not stated)	G9a inh-1 1.58µM, Sfp inh 6.31µM (no result: HP1b chromo inh, PLK1 PBD block, BAZ2B block, JMJD2A Tudor) | Sfp PPTase conf 9.37µM | Sfp gel assay 6.17µM
C[C@H](N)[C@H](O)c1ccc(O)c(O)c1	G9a inh-1 1.58µM, Sfp inh 35.5µM (no result: HP1b chromo inh, PLK1 PBD block, BAZ2B block, JMJD2A Tudor) | Sfp PPTase conf inconclusive | Sfp gel assay 74.5µM
COc1ccc(CN2CCN(Cc3ccccc3OC)CC2)cc1	HP1b chromo inh inconclusive, G9a inh-1 2µM, BAZ2B block 25.1µM, Sfp inh inconclusive, JMJD2A Tudor 3.98µM | G9a inh-2 3.56
COC(=O)c1cc(Oc2ccc(Cl)cc2Cl)ccc1[N+](=O)[O-]	none (no result: HP1b chromo inh, G9a inh-1, PLK1 PBD block, BAZ2B block, JMJD2A Tudor)
CC(C)[C@@]1(NC(=O)[C@H]2CC3c4cccc5[nH]cc(c45)C[C@H]3N(C)C2)O[C@@]2(O)C3CCCN3C(=O)[C@@H](Cc3ccccc3)N2C1=O (some centres not stated)	G9a inh-1 12.6µM!, Sfp inh 79.4µM! (no result: HP1b chromo inh, PLK1 PBD block, BAZ2B block, JMJD2A Tudor) | ME-1 growth inconclusive
CCC1(CC)C(=O)N(Cc2ccccc2)C(=O)N(Cc2ccccc2)C1=O	none
CN(C)c1ccc(NC(=O)Oc2ccccc2)cc1	G9a inh-1 1.58µM, BAZ2B block 44.7µM, Sfp inh 79.4µM, JMJD2A Tudor inconclusive | G9a inh-2 1.42
CCC(CC)N1CCN(Cc2nc3ccccc3c(=O)n2-c2ccc(F)cc2)CC1	none
COc1ccc(CN2C(=O)NC(=O)/C(=C/c3cc(OC)c(OC)c(OC)c3)C2=O)cc1	G9a inh-1 45µM, PLK1 PBD block 12µM, Sfp inh 79µM | TbPYK inh inconclusive | TbPYK ADP-Glo inactive
CC(C)c1cc2c(c(O)c1O)[C@@]1(C(=O)O)CCCC(C)(C)[C@@H]1CC2	G9a inh-1 3.55µM, Sfp inh 1.41µM (no result: HP1b chromo inh, PLK1 PBD block, BAZ2B block, JMJD2A Tudor) | Sfp PPTase conf 2.64µM | Sfp gel assay inactive
COc1ccc(C(=O)C(C)(C)NO)cc1	HP1b chromo inh inconclusive, G9a inh-1 inconclusive, BAZ2B block inconclusive, JMJD2A Tudor 50µM
CCC1(c2ccccc2)CCC(=O)NC1=O (configuration not stated)	none (no result: HP1b chromo inh, PLK1 PBD block, BAZ2B block, JMJD2A Tudor)
CC1=CC(=C2C(=O)NC(=O)NC2=O)C=C(C(F)(F)F)N1Cc1ccccc1	none (no result: G9a inh-1)
NO	none (no result: HP1b chromo inh, PLK1 PBD block, BAZ2B block, Sfp inh, JMJD2A Tudor)
Clc1ccccc1Cl	none (no result: HP1b chromo inh, PLK1 PBD block, BAZ2B block, JMJD2A Tudor)
Cc1cccc(OCC(=O)N2CCN(Cc3ccncc3)CC2)c1	G9a inh-1 2.51µM, BAZ2B block 17.8µM, Sfp inh inconclusive, JMJD2A Tudor 1.26µM | G9a inh-2 8.93
Oc1cccc2cc(N3CCNCC3)cnc12	none (no result: HP1b chromo inh, G9a inh-1, PLK1 PBD block, BAZ2B block, Sfp inh, JMJD2A Tudor) | JMJD2E inh-1 inconclusive | JMJD2E inh-2 inconclusive | FDH inh inactive
